Our source for the binding signal values is publication PMC7862700, “An all-to-all approach to the identification of sequence-specific readers for epigenetic DNA modifications on cytosine”.

Experiment in all cases: DAPPL (digital affinity profiling via proximity ligation, sequencing); 10 mM Tris-HCl pH 7.5, 50 mM NaCl, 1 mM DTT, 4% glycerol, room temperature, 30 min; GST-TFs on glutathione beads, 16-mer random dsDNA library, 0.1% formaldehyde crosslink after washing; high values mean tight binding
Common to all, as to conditions: protein: recombinant; tags: N-terminal GST; dsDNA, one strand shown

One assay has as its target T1, ELK1 (Homo sapiens, UniProt P19419 1-428).
T1 sequence: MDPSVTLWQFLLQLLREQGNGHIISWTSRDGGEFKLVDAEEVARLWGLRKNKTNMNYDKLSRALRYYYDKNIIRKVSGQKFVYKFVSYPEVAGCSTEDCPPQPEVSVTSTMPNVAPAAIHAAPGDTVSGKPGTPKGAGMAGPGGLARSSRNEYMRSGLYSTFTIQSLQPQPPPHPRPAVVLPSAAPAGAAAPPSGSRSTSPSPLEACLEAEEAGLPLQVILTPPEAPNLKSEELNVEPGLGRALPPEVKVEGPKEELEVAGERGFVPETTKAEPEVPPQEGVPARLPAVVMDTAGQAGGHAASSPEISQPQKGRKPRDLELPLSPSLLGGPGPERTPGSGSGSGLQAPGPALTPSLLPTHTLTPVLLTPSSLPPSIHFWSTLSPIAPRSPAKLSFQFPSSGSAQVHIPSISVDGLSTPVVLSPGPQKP
The method in brief: (§1)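 Binding signal is defined as a hexamer's read frequency for one factor over its frequency for the tag-only sample. To obtain reads, GST-fused human transcription factors were expressed in yeast, captured on glutathione beads, barcoded with DNA and pooled with that sample. Pools met 200 nmole of a 16-mer random double-stranded DNA library in Tris/NaCl/DTT/glycerol buffer for 30 min at room temperature before washing, 0.1% formaldehyde crosslinking, proximity ligation (BsaI/T4 ligase, 1 h, 37 °C), PCR and Illumina NextSeq500 sequencing.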

For the next assay, the target named is T2, EHF (Homo sapiens, UniProt Q9NZC4 1-300).
T2 sequence: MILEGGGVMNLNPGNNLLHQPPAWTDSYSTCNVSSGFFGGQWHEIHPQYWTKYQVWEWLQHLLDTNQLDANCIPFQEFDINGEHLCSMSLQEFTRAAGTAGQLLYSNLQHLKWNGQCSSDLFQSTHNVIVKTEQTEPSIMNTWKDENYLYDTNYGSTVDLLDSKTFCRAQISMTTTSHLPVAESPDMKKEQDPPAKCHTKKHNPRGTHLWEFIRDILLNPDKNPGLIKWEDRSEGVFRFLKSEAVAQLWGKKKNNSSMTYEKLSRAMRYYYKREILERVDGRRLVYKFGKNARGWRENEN
In outline:
as §1

The target of a further assay is T3, SPIC (Homo sapiens, UniProt Q8N5J4 1-248).
T3 sequence: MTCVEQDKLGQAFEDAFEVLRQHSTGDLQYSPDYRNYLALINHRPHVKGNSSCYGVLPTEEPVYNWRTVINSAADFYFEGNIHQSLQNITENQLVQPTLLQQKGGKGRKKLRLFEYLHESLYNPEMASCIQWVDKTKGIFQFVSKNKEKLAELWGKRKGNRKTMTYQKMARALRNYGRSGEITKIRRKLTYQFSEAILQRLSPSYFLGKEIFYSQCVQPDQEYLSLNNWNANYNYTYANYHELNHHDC
The method in brief: as §1

In a further assay the target is T4, ELK4 (Homo sapiens, UniProt P28324-2 1-405).
T4 sequence: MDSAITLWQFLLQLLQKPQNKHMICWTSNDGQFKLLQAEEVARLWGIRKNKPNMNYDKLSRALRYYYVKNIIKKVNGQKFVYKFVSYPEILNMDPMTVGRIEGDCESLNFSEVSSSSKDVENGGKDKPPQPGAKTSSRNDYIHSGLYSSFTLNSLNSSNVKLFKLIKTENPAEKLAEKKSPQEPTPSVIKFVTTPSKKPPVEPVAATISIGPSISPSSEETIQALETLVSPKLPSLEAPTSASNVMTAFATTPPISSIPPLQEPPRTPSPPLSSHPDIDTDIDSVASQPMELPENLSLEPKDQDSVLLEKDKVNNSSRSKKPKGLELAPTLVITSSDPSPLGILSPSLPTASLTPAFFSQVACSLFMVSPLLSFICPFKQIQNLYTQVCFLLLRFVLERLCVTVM
The method in brief:
as §1

The target of another assay is T5, ELF3 (Homo sapiens, UniProt P78545 1-371).
T5 sequence: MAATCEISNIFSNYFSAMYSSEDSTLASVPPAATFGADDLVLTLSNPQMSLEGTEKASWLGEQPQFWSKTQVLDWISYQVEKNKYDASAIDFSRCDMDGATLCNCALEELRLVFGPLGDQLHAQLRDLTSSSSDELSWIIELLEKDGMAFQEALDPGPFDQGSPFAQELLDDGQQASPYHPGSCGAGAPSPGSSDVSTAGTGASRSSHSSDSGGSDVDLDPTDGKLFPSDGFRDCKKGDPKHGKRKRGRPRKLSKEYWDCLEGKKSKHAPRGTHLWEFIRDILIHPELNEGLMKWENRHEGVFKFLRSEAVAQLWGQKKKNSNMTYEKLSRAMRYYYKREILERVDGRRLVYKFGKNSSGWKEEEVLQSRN
In outline: as §1

In another assay the target is SPIB (Homo sapiens, UniProt Q01892 1-262). The method in brief: as §1
Chain of SPIB (Q01892 whole entry): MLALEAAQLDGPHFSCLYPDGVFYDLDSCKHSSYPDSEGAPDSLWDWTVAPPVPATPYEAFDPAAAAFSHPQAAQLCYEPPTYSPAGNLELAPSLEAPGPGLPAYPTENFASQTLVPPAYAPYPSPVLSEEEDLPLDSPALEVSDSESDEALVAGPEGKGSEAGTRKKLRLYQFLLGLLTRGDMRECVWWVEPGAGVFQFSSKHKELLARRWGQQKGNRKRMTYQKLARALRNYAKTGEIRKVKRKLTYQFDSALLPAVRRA
In the next assay the target is ELF4 (Homo sapiens, UniProt Q99607 1-663). The method in brief: as §1
Chain of ELF4 (Q99607 whole entry): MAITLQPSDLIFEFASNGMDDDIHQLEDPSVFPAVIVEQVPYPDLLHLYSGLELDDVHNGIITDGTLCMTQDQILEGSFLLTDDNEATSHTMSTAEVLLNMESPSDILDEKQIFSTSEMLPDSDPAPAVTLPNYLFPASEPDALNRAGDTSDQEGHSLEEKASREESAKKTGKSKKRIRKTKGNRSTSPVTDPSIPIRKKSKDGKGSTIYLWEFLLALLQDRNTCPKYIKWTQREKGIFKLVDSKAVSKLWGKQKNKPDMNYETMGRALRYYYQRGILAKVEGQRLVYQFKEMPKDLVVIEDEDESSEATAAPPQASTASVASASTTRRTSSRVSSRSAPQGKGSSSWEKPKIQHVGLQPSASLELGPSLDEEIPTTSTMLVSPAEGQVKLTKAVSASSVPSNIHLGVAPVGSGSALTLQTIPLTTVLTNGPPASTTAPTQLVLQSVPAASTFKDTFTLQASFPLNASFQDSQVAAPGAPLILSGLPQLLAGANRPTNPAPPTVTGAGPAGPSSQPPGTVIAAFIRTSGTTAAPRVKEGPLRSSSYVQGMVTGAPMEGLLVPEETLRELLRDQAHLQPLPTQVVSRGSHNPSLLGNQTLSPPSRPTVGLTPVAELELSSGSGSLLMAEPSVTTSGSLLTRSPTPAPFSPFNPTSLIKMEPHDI
In the next assay the target is T6, ERG (Homo sapiens, UniProt P11308 1-479).
T6 sequence: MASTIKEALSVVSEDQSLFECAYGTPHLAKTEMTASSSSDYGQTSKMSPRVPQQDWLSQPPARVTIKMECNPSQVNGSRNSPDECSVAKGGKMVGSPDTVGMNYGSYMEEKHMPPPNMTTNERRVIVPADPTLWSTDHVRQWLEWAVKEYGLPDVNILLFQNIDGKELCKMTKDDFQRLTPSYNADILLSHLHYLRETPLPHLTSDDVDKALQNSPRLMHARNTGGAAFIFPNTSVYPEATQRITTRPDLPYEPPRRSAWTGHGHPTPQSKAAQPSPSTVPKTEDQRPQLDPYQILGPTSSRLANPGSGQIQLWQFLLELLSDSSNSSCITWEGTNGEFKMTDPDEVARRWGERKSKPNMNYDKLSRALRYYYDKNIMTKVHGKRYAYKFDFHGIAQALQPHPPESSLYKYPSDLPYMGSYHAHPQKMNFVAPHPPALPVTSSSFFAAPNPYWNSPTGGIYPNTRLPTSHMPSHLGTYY
The method in brief:
as §1

The next assay addresses ELF1 (Homo sapiens, UniProt P32519 1-619). The method in brief:
as §1

A further assay concerns the target T7, ETV2 (Homo sapiens, UniProt O00321 1-342).
T7 sequence: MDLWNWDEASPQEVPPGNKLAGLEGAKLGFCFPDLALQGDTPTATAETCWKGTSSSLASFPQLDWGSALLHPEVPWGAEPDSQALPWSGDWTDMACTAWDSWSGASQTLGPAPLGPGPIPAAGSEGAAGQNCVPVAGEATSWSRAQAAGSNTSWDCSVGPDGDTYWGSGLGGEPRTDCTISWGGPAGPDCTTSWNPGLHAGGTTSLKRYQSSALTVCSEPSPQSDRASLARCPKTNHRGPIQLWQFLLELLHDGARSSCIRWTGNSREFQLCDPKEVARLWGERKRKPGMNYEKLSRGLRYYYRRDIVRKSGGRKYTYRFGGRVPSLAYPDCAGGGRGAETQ
The method in brief:
as §1

For the next assay, the target named is ETV1 (Homo sapiens, UniProt P50549 1-477). In outline:
as §1

In another assay the target is T8, ERF (Homo sapiens, UniProt P50548 1-548).
T8 sequence: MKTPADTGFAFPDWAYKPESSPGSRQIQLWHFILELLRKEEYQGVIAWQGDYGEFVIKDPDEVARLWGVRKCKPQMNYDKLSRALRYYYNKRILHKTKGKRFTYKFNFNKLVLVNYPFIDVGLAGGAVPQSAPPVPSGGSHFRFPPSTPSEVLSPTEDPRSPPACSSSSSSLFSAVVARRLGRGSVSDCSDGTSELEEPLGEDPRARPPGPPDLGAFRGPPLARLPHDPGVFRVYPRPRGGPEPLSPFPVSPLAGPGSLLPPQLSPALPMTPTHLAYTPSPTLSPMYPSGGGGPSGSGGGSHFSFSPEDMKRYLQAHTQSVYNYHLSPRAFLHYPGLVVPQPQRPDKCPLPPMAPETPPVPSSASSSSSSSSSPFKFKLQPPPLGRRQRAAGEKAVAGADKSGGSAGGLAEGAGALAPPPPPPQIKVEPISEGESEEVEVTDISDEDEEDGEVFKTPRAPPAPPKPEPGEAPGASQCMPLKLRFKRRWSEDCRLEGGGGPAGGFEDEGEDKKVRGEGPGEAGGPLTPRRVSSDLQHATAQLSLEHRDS
The method in brief:
as §1

A further assay deals with T9, ETV3L (Homo sapiens, UniProt Q6ZN32 1-361).
T9 sequence: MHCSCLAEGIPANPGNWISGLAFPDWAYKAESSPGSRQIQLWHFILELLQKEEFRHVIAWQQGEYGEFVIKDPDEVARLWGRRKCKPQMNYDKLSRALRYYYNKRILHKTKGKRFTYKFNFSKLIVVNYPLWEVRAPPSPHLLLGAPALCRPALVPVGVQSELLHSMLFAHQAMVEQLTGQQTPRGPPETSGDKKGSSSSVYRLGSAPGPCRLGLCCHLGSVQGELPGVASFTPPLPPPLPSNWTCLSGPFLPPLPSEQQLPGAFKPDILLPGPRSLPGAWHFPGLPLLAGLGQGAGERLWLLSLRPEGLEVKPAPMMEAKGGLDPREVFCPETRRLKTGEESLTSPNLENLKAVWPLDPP
The method in brief:
as §1

A further assay addresses T10, ETS2 (Homo sapiens, UniProt P15036 1-469).
T10 sequence: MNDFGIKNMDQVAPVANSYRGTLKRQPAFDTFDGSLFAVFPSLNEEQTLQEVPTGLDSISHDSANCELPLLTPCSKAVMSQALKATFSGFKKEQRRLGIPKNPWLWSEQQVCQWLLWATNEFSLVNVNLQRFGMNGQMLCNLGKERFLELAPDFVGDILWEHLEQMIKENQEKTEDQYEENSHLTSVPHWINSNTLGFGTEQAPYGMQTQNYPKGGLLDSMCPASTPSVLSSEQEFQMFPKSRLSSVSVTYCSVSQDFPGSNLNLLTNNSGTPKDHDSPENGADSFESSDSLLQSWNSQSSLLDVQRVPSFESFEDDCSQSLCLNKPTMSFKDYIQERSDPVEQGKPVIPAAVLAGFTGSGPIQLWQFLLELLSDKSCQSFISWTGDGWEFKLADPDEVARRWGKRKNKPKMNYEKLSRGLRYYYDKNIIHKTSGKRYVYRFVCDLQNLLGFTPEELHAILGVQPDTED
The method in brief: as §1

The target of another assay is T11, SPDEF (Homo sapiens, UniProt O95238 1-335).
T11 sequence: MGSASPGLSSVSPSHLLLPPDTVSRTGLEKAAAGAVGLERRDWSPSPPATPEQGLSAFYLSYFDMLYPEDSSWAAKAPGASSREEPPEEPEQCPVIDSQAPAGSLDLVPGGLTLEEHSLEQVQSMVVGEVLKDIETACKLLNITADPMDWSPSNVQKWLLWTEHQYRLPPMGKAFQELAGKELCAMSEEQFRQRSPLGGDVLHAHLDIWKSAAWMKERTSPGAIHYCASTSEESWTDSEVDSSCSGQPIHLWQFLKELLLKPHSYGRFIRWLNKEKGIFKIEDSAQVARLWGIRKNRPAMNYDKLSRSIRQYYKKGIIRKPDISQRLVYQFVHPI
In outline: as §1

The next assay has as its target T12, ELF5 (Homo sapiens, UniProt Q9UKW6-2 1-255).
T12 sequence: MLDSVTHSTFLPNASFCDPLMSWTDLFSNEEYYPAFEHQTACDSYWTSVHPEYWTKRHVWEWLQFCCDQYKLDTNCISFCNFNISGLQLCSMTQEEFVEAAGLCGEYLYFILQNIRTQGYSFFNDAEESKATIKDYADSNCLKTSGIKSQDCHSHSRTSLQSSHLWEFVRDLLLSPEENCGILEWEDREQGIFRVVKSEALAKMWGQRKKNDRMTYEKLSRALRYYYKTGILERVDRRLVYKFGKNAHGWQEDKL
In outline: as §1

Another assay addresses T13, ETV3 (Homo sapiens, UniProt P41162-2 1-143).
T13 sequence: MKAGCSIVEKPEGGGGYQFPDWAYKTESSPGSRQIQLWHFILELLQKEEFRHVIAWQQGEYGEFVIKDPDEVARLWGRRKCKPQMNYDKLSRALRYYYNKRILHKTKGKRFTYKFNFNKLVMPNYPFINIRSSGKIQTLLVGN
The method in brief: as §1

Chain of ETV1 (P50549 whole entry): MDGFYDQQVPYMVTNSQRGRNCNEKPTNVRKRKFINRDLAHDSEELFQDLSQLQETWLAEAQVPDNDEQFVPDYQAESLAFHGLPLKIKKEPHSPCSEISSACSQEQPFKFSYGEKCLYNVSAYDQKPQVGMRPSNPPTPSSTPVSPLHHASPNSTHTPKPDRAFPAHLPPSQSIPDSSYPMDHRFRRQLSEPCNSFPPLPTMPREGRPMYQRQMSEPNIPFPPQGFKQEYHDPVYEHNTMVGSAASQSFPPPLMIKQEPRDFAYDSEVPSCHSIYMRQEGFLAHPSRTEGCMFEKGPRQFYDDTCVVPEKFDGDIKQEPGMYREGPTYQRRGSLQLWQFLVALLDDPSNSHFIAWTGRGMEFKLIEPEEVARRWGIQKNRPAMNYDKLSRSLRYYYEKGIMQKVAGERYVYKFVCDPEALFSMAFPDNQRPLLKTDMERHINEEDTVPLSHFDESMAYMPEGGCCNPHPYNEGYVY
Chain of ELF1 (P32519 whole entry): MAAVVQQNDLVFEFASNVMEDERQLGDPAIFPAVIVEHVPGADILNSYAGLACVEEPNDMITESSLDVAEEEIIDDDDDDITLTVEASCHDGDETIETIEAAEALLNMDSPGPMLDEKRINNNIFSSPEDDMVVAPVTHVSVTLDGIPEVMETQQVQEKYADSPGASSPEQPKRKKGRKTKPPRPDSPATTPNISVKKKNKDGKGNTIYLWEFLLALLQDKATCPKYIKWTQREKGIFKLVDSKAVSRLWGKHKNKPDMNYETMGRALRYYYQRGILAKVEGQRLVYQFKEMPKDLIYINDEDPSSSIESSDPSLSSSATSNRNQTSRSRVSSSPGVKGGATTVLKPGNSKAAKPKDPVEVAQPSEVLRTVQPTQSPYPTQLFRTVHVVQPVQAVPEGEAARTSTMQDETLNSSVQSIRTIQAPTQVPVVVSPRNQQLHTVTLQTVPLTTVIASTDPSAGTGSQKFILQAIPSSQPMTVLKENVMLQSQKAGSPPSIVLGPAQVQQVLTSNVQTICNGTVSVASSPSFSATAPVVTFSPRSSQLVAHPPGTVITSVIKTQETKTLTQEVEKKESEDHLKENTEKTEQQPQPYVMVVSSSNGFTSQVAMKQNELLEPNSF

As for TGGTGA, the binding signal was 1.04 fold enrichment (6-mer frequency, TF over GST control) with ELK1; 1.09 fold enrichment (6-mer frequency, TF over GST control) with EHF; 1.02 fold enrichment (6-mer frequency, TF over GST control) with SPIC; 1.04 fold enrichment (6-mer frequency, TF over GST control) with ELK4; 1.03 fold enrichment (6-mer frequency, TF over GST control) with ELF3.

For TGCAGA, the binding signal with SPIB is 1.03 fold enrichment (6-mer frequency, TF over GST control); in the assay with SPIC it was 1.06 fold enrichment (6-mer frequency, TF over GST control); with ELF4, 1 fold enrichment (6-mer frequency, TF over GST control).

Turning to TGTCAG, the binding signal was 1 fold enrichment (6-mer frequency, TF over GST control) with SPIC and 1.02 fold enrichment (6-mer frequency, TF over GST control) with ELK4.

As for GTGTCT, the binding signal with ERG is 1.1 fold enrichment (6-mer frequency, TF over GST control); with ELF1, 1.06 fold enrichment (6-mer frequency, TF over GST control); with EHF it was 1.06 fold enrichment (6-mer frequency, TF over GST control); in the assay with SPIB it was 1.03 fold enrichment (6-mer frequency, TF over GST control); with SPIC it was 1.16 fold enrichment (6-mer frequency, TF over GST control); with ELF4, 1.02 fold enrichment (6-mer frequency, TF over GST control). In addition, the binding signal with ETV2 was 1.15 fold enrichment (6-mer frequency, TF over GST control); in the assay with ELF3, 1 fold enrichment (6-mer frequency, TF over GST control); with ETV1, 1.09 fold enrichment (6-mer frequency, TF over GST control); with ERF it was 1.06 fold enrichment (6-mer frequency, TF over GST control); in the assay with ETV3L, 1.09 fold enrichment (6-mer frequency, TF over GST control); with ETS2, 1.03 fold enrichment (6-mer frequency, TF over GST control). Also, the binding signal was 1.09 fold enrichment (6-mer frequency, TF over GST control) in the assay with SPDEF; 1.13 fold enrichment (6-mer frequency, TF over GST control) with ELF5; 1.02 fold enrichment (6-mer frequency, TF over GST control) with ETV3.
